# Assay results: PubChem BioAssay (NCATS)
# Inconclusive results are not listed. A call without a number means that no potency is given here. Values without a mark were called inactive. The source made the active and inactive calls. Calls follow the shape of the dose curve; as a rule, active = well fitted curve in the direction sought with a large enough effect; inconclusive = small, poorly fitted or top-dose-only effect, or another doubt; inactive = no such curve, though single readings can be large; an effect the other way counts as inactive or inconclusive.
# Key:
# CRL-7250 = normal cell line; assay: Cytotoxic Profiling of Annotated Libraries Using Quantitative High-Throughput Screening (AID 1296008); details: Five cell lines viability, CellTiter-Glo ATP luminescence, 48-72 h; max response: stronger effect = lower value; also: nearly all actives have a fitted effect of over 60% in size; also: potency is read from the fitted curve at half-maximal effect
# Summary of the method: (§1)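 Cells exposed to compounds for 48 or 72 hr at 37 degrees Celsius. Viability read as ATP-coupled luminescence with CellTiter-Glo after 10 min at room temperature.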
# HEK293 = assay: as above; details: Five cell lines viability, CellTiter-Glo ATP luminescence, 48-72 h; max response: stronger effect = lower value
# Summary of the method: as §1
# HaCat = assay: as above; details: Five cell lines viability, CellTiter-Glo ATP luminescence, 48-72 h; max response: stronger effect = lower value
# Summary of the method: as §1
# KB-3-1 = assay: as above; details: Five cell lines viability, CellTiter-Glo ATP luminescence, 48-72 h; max response: stronger effect = lower value
# Summary of the method: as §1
# NIH3T3 [1] = assay: as above; details: Five cell lines viability, CellTiter-Glo ATP luminescence, 48-72 h; max response: stronger effect = lower value
# Summary of the method: as §1
# MCC-13 = assay: qHTS assay to identify novel small-molecules to repurpose for Merkel cell carcinoma treatment (AID 1296009); details: MCC and control cell lines, CellTiter-Glo viability, 72 h; series mostly up to 46 µM; also: nearly all actives have a fitted effect of over 60% in size; also: potency is read from the fitted curve at half-maximal effect
# Summary of the method: (§2)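 Cells were incubated with compound for 72 hr at 37 degree celsius before CellTiter-Glo addition. Luminescence was normalized with no-cell wells as full cytotoxicity and DMSO as baseline.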
# MCC-26 = assay: as above; details: MCC and control cell lines, CellTiter-Glo viability, 72 h; series mostly up to 46 µM
# Summary of the method: as §2
# MKL-1 = assay: as above; details: MCC and control cell lines, CellTiter-Glo viability, 72 h; series mostly up to 46 µM
# Summary of the method: as §2
# MKL-2 = assay: as above; details: MCC and control cell lines, CellTiter-Glo viability, 72 h; series mostly up to 46 µM
# Summary of the method: as §2
# UISO = assay: as above; details: MCC and control cell lines, CellTiter-Glo viability, 72 h; series mostly up to 46 µM
# Summary of the method: as §2
# WaGa = assay: as above; details: MCC and control cell lines, CellTiter-Glo viability, 72 h; series mostly up to 46 µM
# Summary of the method: as §2
# W2 = assay: qHTS profiling for inhibitors of Plasmodium falciparum proliferation (AID 504749); also: nearly all actives have a fitted effect of over 60% in size; details: P. falciparum in erythrocytes, SYBR Green DNA, 72 h; series mostly up to 28.7 µM
# Summary of the method: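 Readout was DNA-dye fluorescence from lysed cultures, ex 485/em 535 nm. Parasitized red cells had grown 72 h with compound; data scaled between 0.29 uM artemisinin and DMSO wells and corrected using vehicle-only plates.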
# C33A = assay: Primary qHTS to identify gynecologic anti-cancer compounds using libraries of approved drugs and bioactive compounds (AID 1345084); details: Gynecologic cancer cell panel viability, ATPlite luminescence, 48 h; series mostly up to 57.5 µM; also: nearly all actives have a fitted effect of over 55% in size
# Summary of the method: (§3)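 Luminescence from the ATPlite ATP-monitoring reagent indicates viable cell number; lower signal means cytotoxicity. Cells received compound 16 h after seeding and were exposed for 48 h across five concentrations.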
# CASKI = assay: as above; details: Gynecologic cancer cell panel viability, ATPlite luminescence, 48 h; series mostly up to 57.5 µM
# Summary of the method: as §3
# Es-2 = assay: as above; details: Gynecologic cancer cell panel viability, ATPlite luminescence, 48 h; series mostly up to 57.5 µM
# Summary of the method: as §3
# HEK293T = assay: qHTS assay to identify novel small-molecules to repurpose for Merkel cell carcinoma treatment (AID 1296009); details: MCC and control cell lines, CellTiter-Glo viability, 72 h; at 44.8 µM (top of the series) unless noted; also: nearly all actives have a fitted effect of over 60% in size; also: potency is read from the fitted curve at half-maximal effect
# Summary of the method: as §2
# NIH3T3 [2] = assay: as above; details: MCC and control cell lines, CellTiter-Glo viability, 72 h; at 44.8 µM (top of the series) unless noted
# Summary of the method: as §2
smiles,measurement,setting,value
c1ccc2c(CN3CCNCC3)cccc2c1,max response,CRL-7250,-5.13%
same,max response,HEK293,-5.02%
same,max response,HaCat,2.18%
same,outcome,KB-3-1,inactive
same,max response,NIH3T3 [1],4.9%
same,Potency,MCC-13,inactive
same,Potency,MCC-26,inactive
same,Potency,MKL-1,inactive
same,Potency,MKL-2,inactive
same,Potency,UISO,inactive
same,Potency,WaGa,inactive
C#CC1(O)CCC2C3CCC4=CC(=O)CCC4(C)C3CCC21C (configuration not stated),Potency,W2,inactive
same,max response,CRL-7250,-20.8%
same,max response,HEK293,-10.4%
same,max response,HaCat,-0.0987%
same,max response,KB-3-1,-11.2%
same,max response,NIH3T3 [1],0.477%
same,Potency,MCC-13,inactive
same,Potency,MCC-26,inactive
same,Potency,MKL-1,inactive
same,Potency,MKL-2,inactive
same,Potency,UISO,inactive
same,Potency,WaGa,inactive
C=CCON=C(C[C@H]1O[C@@H]2O[C@]3(C)CC[C@@H]4[C@H](C)CC[C@@H]([C@H]1C)[C@@]24OO3)[C@H]1O[C@@H]2O[C@]3(C)CC[C@H]4[C@H](C)CC[C@@H]([C@@H]1C)[C@@]24OO3,Potency,CRL-7250,0.935 µM (active)
same,Potency,HEK293,0.235 µM (active)
same,Potency,HaCat,2.96 µM (active)
same,Potency,KB-3-1,1.32 µM (active)
same,Potency,MCC-26,inactive
same,Potency,MKL-1,1.18 µM (active)
same,Potency,WaGa,1.05 µM (active)
O=[N+]([O-])c1ncc[nH]1,max response,CRL-7250,-4.09%
same,max response,HEK293,-7.79%
same,max response,HaCat,-7.46%
same,max response,NIH3T3 [1],-0.757%
same,Potency,MCC-13,inactive
same,Potency,MCC-26,inactive
same,Potency,MKL-1,inactive
same,Potency,MKL-2,inactive
same,Potency,UISO,inactive
same,Potency,WaGa,inactive
C[C@@H]1CC[C@H]2[C@@H](C)C(=O)O[C@@H]3O[C@@]4(C)CC[C@H]1[C@]32OO4,max response,CRL-7250,-21.1%
same,Potency,HEK293,1.66 µM (active)
same,max response,HaCat,-10.9%
same,max response,KB-3-1,-6.88%
same,max response,NIH3T3 [1],-12.8%
same,Potency,MCC-13,inactive
same,Potency,MCC-26,inactive
same,Potency,MKL-1,inactive
same,Potency,MKL-2,inactive
Nc1ccc(Cl)cc1,max response,CRL-7250,-5.83%
same,max response,HEK293,4.83%
same,max response,HaCat,-11.6%
same,max response,KB-3-1,-17.1%
same,max response,NIH3T3 [1],2.51%
same,Potency,MCC-13,inactive
same,Potency,MKL-1,inactive
same,Potency,MKL-2,inactive
same,Potency,UISO,inactive
same,Potency,WaGa,inactive
same,Potency,C33A,inactive
same,Potency,CASKI,inactive
same,Potency,Es-2,inactive
O=S(=O)(O)C(F)(F)C(F)(F)C(F)(F)C(F)(F)F,max response,CRL-7250,-7.36%
same,outcome,HEK293,inactive
same,max response,HaCat,2.96%
same,max response,KB-3-1,-15.1%
same,outcome,NIH3T3 [1],inactive
same,outcome,HEK293T,inactive [at 92 µM]
same,Potency,MCC-13,inactive
same,Potency,MKL-1,inactive
same,Potency,MKL-2,inactive
same,outcome,NIH3T3 [2],inactive [at 92 µM]
same,Potency,UISO,inactive
same,Potency,WaGa,inactive
same,Potency,C33A,inactive
same,Potency,CASKI,inactive
same,Potency,Es-2,inactive
